Measurements published in PubChem BioAssay AID2661 (Broad Institute, 2010).
Screen size: about 320,000 compounds; about 240 (0.075%) were called active.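 Rule for the calls: active = inhibition at or above 25%, using the most active replicate where run in duplicate; inactive = inhibition below 25%.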 Shown is part of a subset that was picked to be rich in actives.

biological target: Serine/threonine-protein kinase 33 (Homo sapiens) (UniProt Q9BYT3); experiment: STK33 phosphorylation of MBP blockers – biochemical, ADP-Glo luminescence, homogeneous, cell-free, primary screen (AID 2661); conditions: purified STK33, MBP phosphorylation, at 10 µM, hits give high values
Sequence (Q9BYT3 whole entry, looked up): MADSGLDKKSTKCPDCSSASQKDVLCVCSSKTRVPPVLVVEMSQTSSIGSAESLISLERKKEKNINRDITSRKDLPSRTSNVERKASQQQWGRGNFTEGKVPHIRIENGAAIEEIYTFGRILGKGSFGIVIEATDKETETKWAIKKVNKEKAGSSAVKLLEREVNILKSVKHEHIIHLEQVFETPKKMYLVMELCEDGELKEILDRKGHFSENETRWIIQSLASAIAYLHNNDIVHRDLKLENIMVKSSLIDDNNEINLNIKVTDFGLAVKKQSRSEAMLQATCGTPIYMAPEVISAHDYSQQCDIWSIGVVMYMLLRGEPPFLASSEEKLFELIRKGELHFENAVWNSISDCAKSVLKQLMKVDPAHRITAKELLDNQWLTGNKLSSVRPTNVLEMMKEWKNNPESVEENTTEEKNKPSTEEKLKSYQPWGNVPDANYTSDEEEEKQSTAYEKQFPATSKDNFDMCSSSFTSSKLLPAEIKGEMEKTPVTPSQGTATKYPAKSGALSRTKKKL

inhibition, active:
O=C(Nc1ccccc1-c1nc2ccccc2[nH]c1=O)c1cccs1 71.9%
CCOc1cc(/C=C2\SC(N3CCCC(C)C3)=NC2=O)ccc1O (stereo unspecified) 26.4%
N=c1c2c(-c3ccccc3)c(-c3ccccc3)oc2ncn1Cc1ccco1 29.3%

inhibition, inactive:
Cc1ccccc1SCC(=O)OCC(=O)N1CC(=O)Nc2ccccc21 -0.869%
Cc1ccccc1NC(=O)CSC(=O)c1ccccc1 -0.158%
COc1ccc(S(=O)(=O)N2CCN(c3cnccn3)CC2)cc1 0.373%
CC1(c2ccccc2)NC(=O)N(CC(=O)N2CC(=O)Nc3ccccc32)C1=O (stereo unspecified) -2.96%
CC1Cc2ccccc2N1S(=O)(=O)c1cccc(C(=O)OCC(=O)N2CCOCC2)c1 (stereo unspecified) -1.13%
COc1cc(OC)cc(-c2sc3ccc(OC)cc3c2-c2ccc3cc[nH]c3c2)c1 1.63%
Cc1ccc(NC(=O)Cn2cnc3c(OCc4ccccc4)ncnc32)cc1C -0.221%
COc1ccc(C2(c3ccc(OC)cc3)NC(=O)N(CC(=O)Nc3cc(C)on3)C2=O)cc1 -0.176%
C=CCC[C@H](Cc1ccc(F)cc1)C(=O)OC[C@@H](Cc1c[nH]c2ccccc12)NC(=O)[C@H](CC=C)CC(=O)N[C@H](CO)Cc1ccccc1 -0.577%
CC(OC(=O)c1ccc(Cl)cc1O)C(=O)NCCC1=CCCCC1 (stereo unspecified) -0.652%
C=CC[C@@H](CC(=O)N[C@H](CO)Cc1ccccc1)C(=O)N[C@@H](COC(=O)[C@@H](CC=C)Cc1ccc(F)cc1)Cc1c[nH]c2ccccc12 -0.564%
CN1CCN(C(=O)c2ccc(-c3ccc(Br)cc3)o2)CC1 -1.87%
O=C(COC(=O)c1ccc2c(c1)OCCO2)NCc1ccccc1Cl 0.627%
O=C(COC(=O)c1n[nH]c2ccccc12)Nc1ccccc1Br -1.11%
O=C(COC(=O)c1ccc(F)cc1)NCC1COc2ccccc2O1 (stereo unspecified) -0.961%
CCOC(=O)C1CCN(C(=O)CN2C(=O)NC(C)(c3ccc4cc(OC)ccc4c3)C2=O)CC1 (stereo unspecified) -0.656%
CC(C)(C)OC(=O)C[C@@H]1C/C=C\C[C@@H](CC(=O)N[C@@H](CO)Cc2ccccc2)C(=O)N2CCC[C@H]2COC1=O -0.177%
COc1ccc(-c2oc3ncn(Cc4ccco4)c(=N)c3c2-c2ccc(OC)cc2)cc1 0.0388%
CCOC(=O)COc1cc(OCC(=O)OCC)c2c(=O)cc(-c3ccccc3)oc2c1 -0.944%
Fc1ccccc1-c1cc2cc3c(cc2cn1)OCO3 1.15%
CC(=NNC(=O)c1ccc2nc[nH]c2c1)c1ccc(Br)cc1 -0.319%
O=C(C[C@H]1C/C=C\C[C@@H](NC(=O)OCC2c3ccccc3-c3ccccc32)C(=O)O[C@@H](c2ccccc2)CNC1=O)N[C@H](CO)Cc1ccccc1 0.211%
C=CC[C@@H](CC(=O)N[C@H](CO)Cc1ccccc1)C(=O)N[C@H](C)COC(=O)[C@@H](CC=C)Cc1ccc(F)cc1 -1.41%
Cc1ccc(C(=O)OCC(=O)N2CCCCCC2)cc1S(=O)(=O)N1CCOCC1 -2.28%
O=C1NC[C@@H](c2ccccc2)OC(=O)[C@H](Cc2ccc(F)cc2)CC/C=C/C[C@H]1CC(=O)N(CCO)Cc1ccccc1 -2.42%
O=C(Nc1nnc(-c2ccccc2)o1)c1cccc(S(=O)(=O)N2CCOCC2)c1 -0.807%
O=C(COc1ccc(Br)cc1F)NCC1(N2CCCCC2)CCCCC1 -1.07%
O=C(CN1C(=O)NC2(CCCCCC2)C1=O)Nc1ccc([N+](=O)[O-])cc1 -2.25%
COc1ccc(OCC(=O)NNC(=O)C2CCC2)cc1 -0.275%
COc1ccc(C(=O)C(C)OC(=O)c2cccc(S(=O)(=O)Nc3c(C)n(C)n(-c4ccccc4)c3=O)c2)cc1 (stereo unspecified) -0.0798%
O=C(CSc1nc2ccccc2c(=O)n1-c1ccccc1F)N1CCOCC1 -0.216%
COc1cccc2sc3cc(NCC[C@@H]4CCCN4C)ccc3c(=O)c12 4.13%
O=C(COc1ccccc1F)Nc1nc(-c2ccccn2)cs1 -1.01%
CC(C)(C)OC(=O)C[C@H]1C/C=C\C[C@@H](CC(=O)N[C@H](CO)Cc2ccccc2)C(=O)NC[C@@H](c2ccccc2)OC1=O -0.103%
O=C1N[C@@H](c2ccccc2)COC(=O)[C@H](Cc2ccc(F)cc2)C/C=C\C[C@@H]1CC(=O)N(CCO)Cc1ccccc1 0.44%
Cc1ccc(NS(=O)(=O)c2ccc(C(C)C)cc2)cc1S(=O)(=O)N1CCOCC1 -3.33%
O=C(N=C1SC2CS(=O)(=O)CC2N1c1ccccc1)c1ccccc1 (stereo unspecified) 0.811%
CN=c1scc(-c2cc(OC)ccc2OC)n1/N=C/c1c(C)[nH]c2ccccc12 -0.488%
Cc1ccc(C)c(S(=O)(=O)N2CCN(c3ncnc4sccc34)CC2)c1 -3.05%
CCOc1ccc(Br)cc1S(=O)(=O)Nc1ccc(S(=O)(=O)Nc2cc(C)on2)cc1 -0.663%
CNC[C@@H]1Oc2c(NS(C)(=O)=O)cccc2C(=O)N([C@@H](C)CO)C[C@H]1C -0.879%
Cc1ccc(NC(=O)c2ccc(Cl)nc2)cc1S(=O)(=O)N1CCOCC1 -0.219%
Cc1ccc(C)c(NC(=O)CN(C)C(=O)COc2ccc3ccccc3c2)c1 -0.402%
COc1cc(SC)ccc1C(=O)NNC(=O)C1COc2ccccc2O1 (stereo unspecified) -1.07%
CCOc1cc(/C=C2\SC(N3CCCCC3)=NC2=O)ccc1O 8.65%
CC(=O)C(CC(=O)N1CCCC1)C(=O)Nc1ccc(Cl)cc1 (stereo unspecified) -0.972%
COc1cc(OC)cc(C(=O)NNC(=O)Cc2cccs2)c1 -0.657%
CC(C)CC1NC(=O)c2cc(Cl)ccc2-n2c1nc1ccccc1c2=O (stereo unspecified) -0.406%
CC(C)n1cnc2c(NCc3ccccc3)cc(N[C@@H](CO)Cc3ccccc3)cc21 0.0472%
COc1ccc(-n2cnc3cc(C(=O)NC4CCCC4)ccc32)cc1 -0.505%
COc1ccccc1N(CC(=O)Nc1ccc(C)cc1Cl)S(=O)(=O)c1cccs1 -0.284%
O=C1NC(Cc2ccc(O)cc2)c2nc3ccc(Cl)cc3c(=O)n2-c2ccccc21 (stereo unspecified) -0.58%
Cc1csc(=O)n1CC(=O)Nc1ccc(S(C)(=O)=O)cc1 -0.384%
